{
  "source": "PubChem BioAssay (NCATS)",
  "note": "Values joined by “and” are separate entries in the source; they are usually repeats but may differ in a detail not shown here. Equal values may be shown once. Inconclusive results are not listed. Entries that show only a call come without a potency. Active and inactive are the calls of the source. The call rests on the fitted dose curve; in most records, active means well fitted inhibition curve with a large enough effect; inconclusive means small, poorly fitted or top-dose-only effect; inactive means flat fitted curve, though single readings scatter. Non-standard residues stand in square brackets, D forms with d. Residues, ends and D or L forms follow the SMILES beside them. Orn = NCCC[C@H](N)C(=O)O",
  "data": [
    {"experiment": "P-glycoprotein substrates identified in KB-8-5-11 adenocarcinoma cell line, qHTS therapeutic library screen (AID 1346987); further: nearly all actives have a fitted effect of over 65% in size; further: potency means the concentration at half of the fitted maximal effect", "conditions": "KB-8-5-11 (P-gp overexpressing) viability, CellTiter-Glo, 72 h; series mostly up to 44.5 µM", "how_it_was_run": "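Human cervical adenocarcinoma KB-8-5-11 cells, selected in colchicine to over-express P-gp and assayed without it, were exposed for 72 h to titrated compounds. An ATP-based luminescent viability signal gave AC50.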", "values": [
      {"smiles": "CC1[C@@H](O)[C@@H](O)C2[C@]3(C)C(C[C@H]4OC(=O)[C@H](O)[C@]1(O)[C@@]24C)C(C)(O)C[C@H](O)[C@H]3O", "note": "(stereo not given in full)", "Potency": "inactive"},
      {"smiles": "C(#Cc1cccc(CN2CCOCC2)c1)CCN1CCCCC1", "Potency": "inactive"},
      {"smiles": "CC1=C(/C=C/C(C)=C/C=C/C(C)=C/C=C/C=C(C)/C=C/C=C(C)/C=C/C2=C(C)C(=O)CCC2(C)C)C(C)(C)CCC1=O", "Potency": "inactive"},
      {"smiles": "COc1cc(O[C@@H]2O[C@H](CO)[C@@H](O)[C@H](O)[C@H]2O)c(CCC(=O)OC[C@H]2O[C@@H](Oc3cc(OC)c(C4OC(=O)C(C)(O)C4O)cc3CCC(=O)O)[C@H](O)[C@@H](O)[C@@H]2O)cc1C1OC(=O)C(C)(O)C1O", "note": "(stereo not given in full)", "outcome": "inactive [at 9.29 µM]"},
      {"smiles": "CN[C@@H]1[C@@H](O)[C@@H](O[C@@H]2[C@@H](O)[C@H](O[C@H]3O[C@H](CN)[C@@H](O)[C@H](O)[C@H]3O)[C@@H](N)C[C@H]2NC(=O)[C@@H](O)CN)OC[C@]1(C)O", "Potency": "inactive"},
      {"smiles": "C[C@@H]1C(=O)O[C@H]2CC34[C@H]5C[C@@H](C(C)(C)C)C36[C@@H](OC(=O)[C@@H]6O)O[C@@]4(C(=O)O5)[C@]21O", "note": "(stereo not given in full)", "Potency": "inactive"},
      {"smiles": "C=C1C(OC(C)=O)C(=O)C2C(C)(C)C(OC(C)=O)CCC2(C)C1CC(OC(C)=O)/C(C)=C/COC(C)=O", "note": "(stereo not given)", "Potency": "inactive"},
      {"smiles": "CC(C)C[C@@H]1NC(=O)[C@H](CCCN)NC(=O)[C@H](C(C)C)NC(=O)[C@@H]2CCCN2C(=O)[C@@H](Cc2ccccc2)NC(=O)[C@H](CC(C)C)NC(=O)[C@H](CCCN)NC(=O)[C@H](C(C)C)NC(=O)[C@@H]2CCCN2C(=O)[C@@H](Cc2ccccc2)NC1=O", "note": "(cyclo(V[Orn]L[dF]PV[Orn]L[dF]P))", "Potency": "inactive"},
      {"smiles": "C[C@@H]1C(=O)O[C@H]2[C@H]1CC[C@@]1(C)C(=O)C=C[C@](C)(O)[C@H]21", "Potency": "inactive"},
      {"smiles": "Cn1ccnc1CCOC(c1cc2nccc(C(=O)O)c2[nH]1)c1ccccc1Cl", "note": "(stereo not given)", "Potency": "inactive"},
      {"smiles": "CC1=C(C)C(=O)OC(C(C)(O)C2CCC3C4CC=C5CC(OC6OC(COC7OC(CO)C(O)C(O)C7O)C(O)C(O)C6O)CC(O)C5(C)C4CCC32C)C1", "note": "(stereo not given)", "Potency": "inactive"},
      {"smiles": "O=C(O)C[C@H](O)C[C@H](O)/C=C/c1c(C2CC2)nc2ccccc2c1-c1ccc(F)cc1", "Potency": "8.2 µM (active) and 5.17 µM (active)"},
      {"smiles": "CC1CCC2C(C)(C)C(O)CCC2(C)C12Cc1c(O)cc3c(c1O2)CN=C3N", "note": "(stereo not given)", "Potency": "inactive"},
      {"smiles": "CC(=O)OCC(=O)[C@@]1(O)CC[C@H]2[C@@H]3C[C@H](C)C4=CC(=O)C=C[C@]4(C)[C@H]3[C@@H](O)C[C@@]21C", "Potency": "inactive"},
      {"smiles": "COc1c2c(c(C)c3c1C(=O)OC3)OC1(C)CC(O)C3(O)C(C)(C)OC(=O)CCC3(C)C1C2", "note": "(stereo not given)", "Potency": "inactive"},
      {"smiles": "CC(C)(C)NC(=O)[C@@H]1C[C@@H]2CCCC[C@@H]2CN1C[C@@H](O)[C@H](Cc1ccccc1)NC(=O)[C@H](CC(N)=O)NC(=O)c1ccc2ccccc2n1", "Potency": "inactive"},
      {"smiles": "COc1ccccc1-n1c(SCC(=O)Nc2nc3ccc(C)cc3s2)nc2c(c1=O)SCC2", "Potency": "inactive"},
      {"smiles": "CCS(=O)(=O)N1CCC([C@@H](C)n2c(C)c(C(=O)NCc3c(OC)cc(C)[nH]c3=O)c3ccccc32)CC1", "Potency": "inactive"},
      {"smiles": "CC[C@H](C)/C=C(C)/C=C/C(=O)Cc1cc(O)c(C)c(O)c1C=O", "Potency": "inactive"},
      {"smiles": "C=C(C)[C@@H](C)[C@H]1O[C@]23C[C@]4(CO2)C(CCC2[C@@]5(C)CC[C@H](O[C@@H]6OC[C@H](O)[C@H](O[C@@H]7O[C@H](CO)[C@@H](O)[C@H](O)[C@H]7O)[C@H]6O[C@@H]6O[C@@H](CO)[C@H](O)[C@H]6O)C(C)(C)C5CC[C@]24C)C3[C@@](C)(O)[C@@H]1OC(C)=O", "note": "(stereo not given in full)", "activity change, negative = cytotoxicity": "4.3% [at 9.29 µM] (inactive)"},
      {"smiles": "COc1ccc(C[C@@H](C)NC[C@H](O)c2ccc(O)c(NC=O)c2)cc1", "Potency": "inactive"},
      {"smiles": "C[C@@H]1CC[C@]2(C)C(C[C@@H](O)[C@H](O)[C@]23CO3)[C@@]1(C)CCc1ccoc1", "note": "(stereo not given in full)", "Potency": "inactive"},
      {"smiles": "O=C1[C@H](O[C@@H]2O[C@H](CO)[C@@H](O)[C@H](O)[C@H]2O)Oc2ccccc2N1O", "Potency": "inactive"},
      {"smiles": "O=C(O)C[C@@H](NC(=O)c1cc(-c2ccc(-c3ccncc3)cc2)cs1)c1ccccc1", "Potency": "inactive"},
      {"smiles": "O=C(OCC12OC1C=CC(OC(=O)c1ccccc1)C2O)c1ccccc1", "note": "(stereo not given)", "Potency": "inactive"},
      {"smiles": "CC1=C(C)C(=O)OC(C(C)C2C(O)CC3C4C5OC5C5(O)CC(OC6OC(CO)C(O)C(O)C6O)CC(O)C5(C)C4CCC32C)C1", "note": "(stereo not given)", "Potency": "inactive"},
      {"smiles": "COC(=O)[C@]12C(=O)C(C)=C(O)[C@@]1(C)C(C)=CC1[C@@]34CC[C@@H](OC(C)=O)C(C)(C)C3[C@H](C[C@]12C)OC4=O", "note": "(stereo not given in full)", "Potency": "inactive"},
      {"smiles": "O=C(O)C1CCCN1", "note": "(stereo not given)", "Potency": "inactive"},
      {"smiles": "C[C@@H]1CCC2C(C)(C)[C@H](O)CC[C@]2(C)[C@@]12Cc1c(O)cc3c(c1O2)CN(CCO)C3=O", "note": "(stereo not given in full)", "Potency": "inactive"},
      {"smiles": "CC1(C)CC[C@]2(C(=O)O)CC[C@]3(C)C(=CCC4[C@@]5(C)CCC(O[C@@H]6OC[C@H](O)[C@H](O)[C@H]6O[C@@H]6O[C@H](CO)[C@@H](O)[C@H](O)[C@H]6O)[C@@](C)(CO)C5CC[C@]43C)[C@@H]2C1", "note": "(stereo not given in full)", "Potency": "inactive"},
      {"smiles": "C/C=C/C=C/C(CC(=O)O)Nc1ccc(C=O)cc1", "note": "(stereo not given)", "Potency": "inactive"},
      {"smiles": "C=CC1C(O[C@@H]2O[C@H](CO)[C@@H](O)[C@H](O)[C@H]2O)OC=C(C(=O)OC)C1CC(=O)O", "note": "(stereo not given in full)", "Potency": "inactive"},
      {"smiles": "CC(=O)OC1C(O)C(C)=C(CCC(C)CC(=O)O)C2(C)CCCC(C)(C)C12", "note": "(stereo not given)", "Potency": "inactive"},
      {"smiles": "COC1C=C([C@@H]2CC=C3[C@@]4(C)C(CC[C@]32C)[C@@]2(C)C=CC(=O)C(C)(C)C2C[C@H]4OC(C)=O)C(=O)O1", "note": "(stereo not given in full)", "Potency": "inactive"},
      {"smiles": "CC(=O)N[C@H]1CCN(c2ccc(C3=NOC(CN[S+](=O)([O-])C(C)C)C3)cc2F)C1", "note": "(stereo not given in full)", "Potency": "inactive"},
      {"smiles": "CC[C@@]1(O)C(=O)OCc2c1cc1n(c2=O)Cc2cc3c([N+](=O)[O-])cccc3nc2-1", "Potency": "16.4 µM (active)"},
      {"smiles": "C=C1CCC2C(C)(C)CC(=O)CC2(C)C1CCC(C)CCOC(C)=O", "note": "(stereo not given)", "Potency": "inactive"},
      {"smiles": "CC1(C)O[C@]23C[C@H]1C[C@H](OC(=O)c1ccoc1)[C@]2(C)[C@@H](OC(=O)c1ccoc1)CCC3(C)O", "note": "(stereo not given in full)", "Potency": "inactive"},
      {"smiles": "CC(=O)N(CC(C)C(=O)O)c1c(I)cc(I)c(N)c1I", "note": "(stereo not given)", "Potency": "inactive"},
      {"smiles": "CC1=CC2(O)/C=C/C(C)(O)CC(O)/C=C/C(=O)OC23C(=O)NC(CC(C)C)C3C1C", "note": "(stereo not given)", "Potency": "inactive"}
    ]}
  ]
}
